Assay outcomes as filed in PubChem BioAssay.
Rows were chosen to be rich in hits. Some 4.6% of all compounds tested hit in one or more screens of this group.
ADAM10 inh – inhibitors of human ADAM10; inhibition, % at 7 µM; hit rate 0.62% among 370,000; recombinant ADAM10, EDANS/DABCYL FRET peptide cleavage, 3 h; O14672; AID 720582;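 active = inhibition above a per-campaign cutoff equal to the mean of compounds falling between control-based bounds plus 3 SD, cut at about 20% in these data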
NR3A LBD binder – modulators (binders) of human NR3A ligand-binding domain. Tm shift relative to glycine control, % at 25 µM. NR3A LBD differential scanning fluorimetry, Tm shift; 0% = protein alone, 100% = glycine-bound protein. hit rate 2.5% among 340,000;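 active = melting temperature shift of at least 10% of the positive control shift, at one fixed dose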
proKLK7 act – proKLK7 (human) activation, primary screen | P49862 | purified proKLK7, EDANS-DABCYL substrate fluorescence; 100% is mature enzyme control, 0% vehicle | activation, % at 7 µM | hit rate 0.9% among 370,000;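 active = activation above the mean of all tested compounds plus 3 SD, computed per campaign excluding outliers beyond control limits, cut at about 13% in these data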
Target sequence (P49862 whole entry, looked up): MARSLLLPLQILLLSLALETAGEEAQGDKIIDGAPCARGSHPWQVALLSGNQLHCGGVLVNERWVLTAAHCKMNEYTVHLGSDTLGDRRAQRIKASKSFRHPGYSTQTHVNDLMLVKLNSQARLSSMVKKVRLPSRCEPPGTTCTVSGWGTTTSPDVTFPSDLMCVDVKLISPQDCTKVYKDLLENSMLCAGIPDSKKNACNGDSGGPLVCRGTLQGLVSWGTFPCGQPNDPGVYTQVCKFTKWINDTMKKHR
ADAM17 inh – inhibits human ADAM17 | hit rate 0.83% among 370,000 | P78536 | inhibition, % at 6.95 µM | recombinant ADAM17, EDANS/DABCYL FRET peptide cleavage | AID 720648;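 active = inhibition above the mean of compounds lying between control limits plus 3 SD, set per campaign, cut at about 8.5% in these data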
FAS TE block – FAS thioesterase (human) inhibition; P49327; recombinant FAS-TE, OMFH fluorogenic substrate, fluorescence endpoint; inhibition, % at 15 µM; hit rate 0.67% among 360,000;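 active = compounds whose normalised, plate-corrected inhibition of enzyme fluorescence in the single-dose primary screen is 50% or more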
ADAM10 confirm – human ADAM10 inhibition, confirmation | shares compounds with ADAM10 inh | ADAM10 QFRET peptide cleavage, EDANS fluorescence | inhibition, % at 6.95 µM | hit rate 1% among 2,100;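 active = inhibition above about 20% chosen separately for each screening run, limit read from the data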
ADAM17 counter – ADAM17 inhibition, counter-screen for ADAM10 exosite hits | inhibition, % at 6.95 µM | AID 743214 | ADAM17 QFRET peptide cleavage, EDANS fluorescence | hit rate 0.5% among 2,100 | shares compounds with ADAM10 inh;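 active = mean triplicate inhibition above the solvent-only control wells' mean plus 3 SD, cut at about 12% in these data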
ADAM10 ctr – counter-screen for ADAM17 exosite inhibitors: inhibitors of human ADAM10; hit rate 47% among 2,900; shares compounds with ADAM17 inh; recombinant ADAM10, EDANS/DABCYL FRET peptide cleavage, 3 h; inhibition, % at 6.95 µM; AID 743256;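 active = mean inhibition over the triplicate runs exceeds the activity threshold set in the earlier primary screen, cut at about 20% in these data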
ADAM17 confirm – human ADAM17 inhibition, confirmation; recombinant ADAM17, EDANS/DABCYL QFRET peptide cleavage; hit rate 65% among 2,900; shares compounds with ADAM17 inh; inhibition, % at 6.95 µM; AID 743257;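 active = mean inhibition across replicates above the hit cutoff set in the primary screen, cut at about 8.5% in these data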
Of the large screens only hits and unclear results are named; the others gave an inactive call (follow-up assays come after a bar, where shown).

COC(CNC(=O)c1ccc2nc(-c3ccccc3)c(-c3ccccc3)nc2c1)OC	none
COc1ccc(C2C(C#N)=C(SC)NC3=C2C(=O)CC(C)(C)C3)cc1 (stereo not given)	none
Cc1ccccc1-c1noc(-c2ccc(O)cc2)n1	ADAM10 inh 32.6, ADAM17 inh 12.9 | ADAM10 confirm inactive | ADAM17 counter inactive | ADAM10 ctr inactive | ADAM17 confirm 12.0
CCN(CC)C(=O)CC[C@H]1CC[C@]2(CCCN(C(=O)c3ccccc3)C2)O1	none (no result: NR3A LBD binder, FAS TE block)
CCOc1ccc(NS(=O)(=O)c2cc(NC(=O)c3cccc(C)c3)ccc2Cl)cc1	ADAM10 inh 31, ADAM17 inh 14 | ADAM10 confirm inactive | ADAM17 counter inactive | ADAM10 ctr 31 | ADAM17 confirm 19
COc1cccc(OC(=O)c2ccccc2)c1OC(=O)c1ccccc1	ADAM10 inh 27, ADAM17 inh 15 | ADAM10 confirm inactive | ADAM17 counter inactive | ADAM10 ctr inactive | ADAM17 confirm inactive
COC(=O)c1c(-c2cc(OC)cc(OC)c2)sc2ccc(OC)cc12	none
Cc1ccccc1Cn1cc(CN2[C@@H](C)COc3cc(Br)ccc3S2(=O)=O)nn1	none (no result: NR3A LBD binder, FAS TE block)
CCOc1ccc(-c2[nH]ncc2Oc2cccc(OC)c2)c(O)c1	ADAM10 inh 24, ADAM17 inh 11 | ADAM10 confirm inactive | ADAM17 counter inactive | ADAM10 ctr 35 | ADAM17 confirm 20
CCc1ccccc1NC(=O)Nc1ccc(F)cc1	none
O=C1CSC(c2ccc(F)cc2)N1c1c(F)cccc1F (stereo not given)	none
O=C(Nc1ccc(C(F)(F)F)cc1)c1cc(S(=O)(=O)NCC2COc3ccccc3O2)ccc1F (stereo not given)	ADAM10 inh 25, NR3A LBD binder 32, ADAM17 inh 13 | ADAM10 confirm inactive | ADAM17 counter inactive | ADAM10 ctr 51 | ADAM17 confirm 24
CCOC(=O)c1c(C)oc2ccc(NS(=O)(=O)c3cccs3)cc12	ADAM10 inh 21 | ADAM10 confirm inactive | ADAM17 counter inactive
COC(=O)[C@]12C[C@H](CC(=O)N3CCOCC3)C(=O)N(Cc3ccco3)C1=C[C@H](COCc1ccccc1)O[C@@H]2C	none (no result: NR3A LBD binder, FAS TE block)
CC(=O)Nc1cccc(-c2ccnc3c2CC(C)(C(=O)Nc2cccc(C(F)(F)F)c2)O3)c1 (stereo not given)	ADAM10 inh 21, ADAM17 inh 8.7 (no result: NR3A LBD binder) | ADAM10 confirm inactive | ADAM17 counter inactive | ADAM10 ctr inactive | ADAM17 confirm 10
O=C(OCC#CCSc1nnc(-c2cccc3ccccc23)o1)c1cc(F)c(F)c(F)c1	none (no result: NR3A LBD binder, proKLK7 act, FAS TE block)
Nc1cc(Cl)ccc1Oc1ccc2ccccc2c1	ADAM10 inh 29, ADAM17 inh 17 | ADAM10 confirm inactive | ADAM17 counter inactive | ADAM10 ctr inactive | ADAM17 confirm 12
Cc1ccc(NC(=O)C2CCN(c3ncnc4sc(C)c(C)c34)CC2)cc1S(=O)(=O)N(C)C	ADAM10 inh 22 | ADAM10 confirm inactive | ADAM17 counter inactive
